Among the data in PubChem BioAssay (Tox21) are Potency and outcome values, retold here.

Experiment [1] can be described thus: qHTS assay to identify small molecule agonists of the vitamin D receptor (VDR) signaling pathway - cell viability counter screen (AID 743224). Also: nearly all actives have a fitted effect of over 50% in size. Also: potency is read from the fitted curve at half-maximal effect. The method, boiled down: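 In parallel with the bla FRET readout, cytotoxicity toward VDR-bla cells after 16 h compound exposure was assessed by CellTiter-Glo, with luminescence recorded after a 30 min room-temperature incubation.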

Experiment [2] is described as follows: qHTS assay to identify small molecule antagonists of the vitamin D receptor (VDR) signaling pathway - cell viability counter screen (AID 743225). Also: nearly all actives have a fitted effect of over 50% in size. Also: potency is read from the fitted curve at half-maximal effect. The method, boiled down: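 Same-well multiplex: following 16 h treatment of HEK 293T cells carrying a UAS-driven beta-lactamase reporter with compound and agonist (3 nM final), and a 2 h FRET substrate step, CellTiter-Glo was added and luminescence read after 30 min.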

Experiment [3] in a line: qHTS assay to identify small molecule agonists of the NFkB signaling pathway (AID 1159509; active = well fitted curve in the direction sought with a large enough effect in the signal ratio in the repeat runs, not every such curve was filed as active; the % refers to the signal ratio; also: series mostly up to about 61 µM). In outline: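 Agonist activity was read as beta-lactamase-driven FRET change (460 and 530 nm emission, 405 nm excitation) following 1.5 hr substrate loading at room temperature. Beforehand, ME-180 NFkB-bla reporter cells were treated with compounds for 5 hr at 37 C.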
Experiment [4] can be described thus: qHTS assay to identify small molecule agonists of the NFkB signaling pathway - cell viability counter screen (AID 1159515; calls by dose curve; also: series mostly up to about 61 µM; nearly all actives have a fitted effect of over 55% in size). The method, boiled down:
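Plate 2,000 NFkB-bla ME-180 cells/well; incubate overnight. Add compounds, 5 hr at 37 C. Add FRET substrate, 1.5 hr RT. Add CellTiter-Glo, 30 min RT; read luminescence.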

The nature of experiment [5]: qHTS assay to identify small molecule agonists of the endoplasmic reticulum stress response signaling pathway (AID 1159516; active = well fitted activation curve with a large enough effect in the signal ratio in the repeat runs, not every such curve was filed as active; the % refers to the signal ratio). The method, boiled down: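 Beta-lactamase expression from the ER stress response element in HeLa reporter cells is quantified with the LiveBLAzer B/G FRET substrate, read at 405 nm excitation after 2 hr at room temperature, following 5 hr compound treatment at 37 C.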
On the technique in general: qHTS replaces the single test concentration by a dilution series.

The target of experiment [6] is Nuclear receptor ROR-gamma (Homo sapiens) (UniProt P51449). The experiment can be described thus: qHTS assay to identify small molecule antagonists of the retinoid-related orphan receptor gamma (ROR-gamma) signaling pathway (AID 1159521; also: nearly all actives have a fitted effect of over 50% in size; also: potency is read from the fitted curve at half-maximal effect). In outline: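 Inducible-expression reporter assay: doxycycline (1 uM final) switched on RORγ in CHO cells bearing a ROR response element-luciferase construct, with test compounds present from 2 h beforehand. Decreased luminescence after 16 h defined antagonist activity.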

A short description of experiment [7]: qHTS assay to identify small molecule agonists of the AP-1 signaling pathway - cell viability counter screen (AID 1159525; calls by dose curve; also: nearly all actives have a fitted effect of over 55% in size). In outline: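 Intracellular ATP by Cell Titer Glo luminescence (30 min, RT) in the same ME-180 AP-1-bla wells after the 5 h compound exposure at 37 °C. Normalised to tetra n-octyl ammonium bromide and DMSO controls.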
Experiment [8] can be described thus: qHTS assay to identify small molecule agonists of the RXR signaling pathway - cell viability counter screen (AID 1159529). Also: series mostly up to about 77 µM; nearly all actives have a fitted effect of over 50% in size. In outline:
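Counter screen: CellTiter-Glo luminescence. Cells: RXR-alpha-UAS-bla HEK 293T. Medium: 2% charcoal-stripped FBS. Treatment: 16 h, 37 C. Reagent incubation: 30 min, RT.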

Experiment [9] in a line: qHTS assay to identify small molecule antagonists of the retinoid acid receptor (RAR) signaling pathway - cell viability counter screen (AID 1159551). Also: nearly all actives have a fitted effect of over 35% in size. The method, boiled down:
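Viability of C3RL4 cells is quantified from ATP by luminescence after 6 h treatment at 37 C with compounds and 1 uM retinol.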

The nature of experiment [10]: qHTS assay to identify small molecule agonists of the AP-1 signaling pathway (AID 1159526; calls by dose curve).
Experiment [11] has as its target Retinoic acid receptor RXR-alpha (Homo sapiens) (UniProt P19793). The experiment can be described thus: qHTS assay to identify small molecule agonists of the RXR signaling pathway (AID 1159527; calls by dose curve; also: nearly all actives have a fitted effect of over 35% in size; also: potency is read from the fitted curve at half-maximal effect). In outline: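 Compounds in DMSO were added to RXR-alpha-UAS-bla HEK 293T cells kept in 2% charcoal-stripped serum, and incubated 16 hr at 37 C with 5% CO2. Reporter signal came from a 2 hr B/G FRET substrate step.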

Experiment [12] in a line: qHTS assay to identify small molecule agonists of the endoplasmic reticulum stress response signaling pathway - cell viability counter screen (AID 1159517; calls by dose curve; also: nearly all actives have a fitted effect of over 50% in size; also: potency is read from the fitted curve at half-maximal effect). In outline:
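ESRE-bla HeLa cells (1,500/well) were plated overnight at 37 C and exposed to compounds for 5 hr. After the 2 hr beta-lactamase substrate read, CellTiter-Glo went into the same wells, and luminescence was read after 30 min at room temperature.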

A short description of experiment [13]: qHTS assay to identify small molecule antagonists of the retinoid-related orphan receptor gamma (ROR-gamma) signaling pathway - cell viability counter screen (AID 1159520). Also: nearly all actives have a fitted effect of over 50% in size. Also: potency is read from the fitted curve at half-maximal effect. The method, boiled down:
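Cytotoxicity was read from cellular ATP (CellTiter-Glo luminescence) after 16 hr at 37 C with 1 uM doxycycline induction. The inducer was added 2 hr after compound transfer to Tet-on ROR gamma CHO cells.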

Experiment [14] is described as follows: qHTS assay to identify small molecule agonists of the retinoic acid receptor (RAR) signaling pathway (AID 1159553). Also: potency is read from the fitted curve at half-maximal effect. The method, boiled down: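 Compounds dissolved in DMSO were pinned onto C3RL4 cells seeded the previous day, and plates were held 6 hr at 37 C. RARE-driven luciferase output was then read by luminescence.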
Experiment [15] is described as follows: qHTS assay to identify small molecule antagonists of the retinoic acid receptor (RAR) signaling pathway (AID 1159552; also: nearly all actives have a fitted effect of over 50% in size). In outline: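 Antagonism of retinol-induced RARE reporter activity was measured in C3RL4 cells. Exposure to compounds and 1 uM final retinol lasted 6 hr at 37 C, with luminescence as endpoint.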
Experiment [16] can be described thus: qHTS assay to identify small molecule antagonists of the estrogen related receptor (ERR) signaling pathway - cell viability counter screen (AID 1224818). Also: series mostly up to about 46 µM. The method, boiled down: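 Cytotoxicity check run alongside the ERR antagonist screen: cells exposed to test compounds 17.5 h at 37 C, viability taken as CellTiter-Fluor fluorescence intensity.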
A short description of experiment [17]: qHTS assay to identify small molecule agonists of the estrogen related receptor (ERR) signaling pathway (AID 1224820). In outline:
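After 6 h plating (2,000 cells/well) and 18 h compound treatment at 37 C, ERR cells were lysed with One-Glo and luminescence read after 30 min at room temperature.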

In experiment [18] the test system is estrogen-related receptor alpha (ERRalpha) with PGC-1alpha coactivator, human. The experiment can be described thus: qHTS assay to identify small molecule antagonists of the estrogen related receptor signaling pathway with the pleiotropic PPARgamma coactivator (PGC) (AID 1224821; calls by dose curve). In outline:
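Luminescence from One-Glo luciferase reagent (30 min, room temperature) measured after 18 h compound treatment at 37 °C. Cells carry the PGC/ERR reporter and were seeded 6 h prior to dosing.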

A short description of experiment [19]: qHTS assay to identify small molecule antagonists of the estrogen related receptor signaling pathway with the pleiotropic PPARgamma coactivator (PGC) cell viability counter screen (AID 1224822;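 also: series mostly up to about 46 µM; viability read after 17.5 h compound exposure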). The method, boiled down: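 Viable cell signal (CellTiter-Fluor, 30 min, 37 C/5% CO2) was measured in PGC/ERR cells after a 17.5 h compound incubation.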

SMILES strings stand for the structures. Records with an inconclusive call do not appear. The source made the active and inactive calls. Unless noted, calls follow the shape of the dose curve; as a rule, active = well fitted curve in the direction sought with a large enough effect in the repeat runs; inconclusive = weak or mixed curves; inactive = no such curve, though single readings can be large; an effect the other way counts as inactive or inconclusive.

Retinoic acid receptor RXR-alpha (Homo sapiens), sequence (P19793 whole entry, looked up): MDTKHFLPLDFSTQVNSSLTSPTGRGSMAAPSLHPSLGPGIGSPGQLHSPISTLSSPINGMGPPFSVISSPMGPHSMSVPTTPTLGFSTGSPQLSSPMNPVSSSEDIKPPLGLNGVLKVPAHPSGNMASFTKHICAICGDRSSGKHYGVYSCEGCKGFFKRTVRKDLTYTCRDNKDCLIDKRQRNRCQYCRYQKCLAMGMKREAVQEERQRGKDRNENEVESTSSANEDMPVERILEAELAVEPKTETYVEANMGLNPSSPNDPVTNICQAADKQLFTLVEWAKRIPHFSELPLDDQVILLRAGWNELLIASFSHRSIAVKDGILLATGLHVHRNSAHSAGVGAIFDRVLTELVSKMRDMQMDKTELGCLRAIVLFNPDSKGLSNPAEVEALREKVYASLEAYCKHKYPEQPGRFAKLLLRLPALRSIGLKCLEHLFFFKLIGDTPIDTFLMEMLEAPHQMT

Take `N#CCC#N`: the Potency result in experiment [1], in experiment [2], in experiment [4], in experiment [7], in [8] and in [9] was “inactive” throughout. The result in experiment [3] and in experiment [5] was inactive. The Potency in experiment [6] was 27.3 µM (active).

In the case of `CCCCCC[N+](=O)[O-]`, the Potency entry in experiment [1], in [2], in experiment [4], in [7], in experiment [11] and in experiment [8] was “inactive” each time. The Potency result in [9] was “inactive”. For the same compound, the result in experiment [3], in [5] and in [10] was inactive.

In the case of `O=C(O)C(F)(F)C(F)(F)C(F)(F)C(F)(F)C(F)(F)C(F)(F)C(F)(F)C(F)(F)C(F)(F)C(F)(F)F`, the Potency result in [1], in experiment [2], in [4], in [12], in [13] and in experiment [6] was “inactive” throughout. In addition, the Potency entry in experiment [7], in [8], in [9] and in experiment [14] was “inactive” each time. Also, the call in experiment [3] and in [10] was inactive. For the same compound, the Potency in experiment [11] is 11.6 µM (active).

With `O=C(C(Cl)(Cl)Cl)C(Cl)(Cl)Cl`, the Potency result in experiment [1], in experiment [2], in experiment [4], in [12], in [13] and in [6] was “inactive” throughout. The Potency result in [7], in experiment [11], in experiment [8], in experiment [9], in experiment [15] and in [14] was “inactive” each time. Also, the outcome in experiment [3] and in [10] was inactive.

With `O=C1CN=C(c2ccccc2)c2cc(Cl)ccc2N1CC1CC1`, the Potency entry in [1], in experiment [2], in [4], in [6], in experiment [7] and in experiment [8] was “inactive” throughout. Moreover, the Potency result in [9], in experiment [15] and in experiment [14] was “inactive” in each case. In addition, the outcome in experiment [3], in experiment [5] and in [10] was inactive.

For the compound `Cl/C=C\Cl`, the Potency result in experiment [1], in [2], in [4], in [6], in experiment [7] and in experiment [11] was “inactive” throughout. The Potency result in experiment [8], in experiment [15] and in experiment [14] was “inactive” in each case. The compound was classed as inactive in [3], in experiment [5] and in [10].

As to `Nc1nc(N)nc(N)n1`, the Potency result in experiment [1], in experiment [2], in [4], in experiment [6], in experiment [7] and in experiment [11] was “inactive” each time. Also, the Potency entry in experiment [8], in experiment [9], in experiment [15] and in [14] was “inactive” each time. Moreover, the call in experiment [3], in experiment [5] and in experiment [10] was inactive.

In the case of `CC(C)=CCOc1c2occc2cc2ccc(=O)oc12`, the Potency result in experiment [1], in experiment [2], in [4], in [12], in experiment [13] and in [6] was “inactive” in each case. For the same compound, the Potency result in [7], in [11], in experiment [8], in [9], in [14] and in experiment [18] was “inactive” each time. The Potency result in experiment [19] was “inactive”. Further, the call in experiment [3], in experiment [10], in experiment [16] and in [17] was inactive.

For `CCCN(CC1CC1)c1c([N+](=O)[O-])cc(C(F)(F)F)cc1[N+](=O)[O-]`, the Potency entry in experiment [1], in [2], in [4], in experiment [12], in experiment [13] and in experiment [6] was “inactive” in each case. For the same compound, the Potency result in [7], in [9] and in [14] was “inactive” throughout. In addition, the result in experiment [3] and in experiment [10] was inactive.

Consider `C=COC(C)=O`, for which the Potency result in experiment [1], in experiment [2], in experiment [4], in experiment [12], in experiment [13] and in [6] was “inactive” in each case. In addition, the Potency result in [7], in experiment [11], in [8], in [9] and in experiment [14] was “inactive” throughout. Also, the call in experiment [3] and in experiment [10] was inactive.

On to `O=[N+]([O-])c1ccc(F)c([N+](=O)[O-])c1`, for which the Potency entry in experiment [1], in [2], in experiment [4], in experiment [7], in experiment [11] and in experiment [9] was “inactive” throughout. The Potency entry in experiment [15] and in [14] was “inactive” in each case. Besides, the compound was classed as inactive in experiment [3] and in experiment [10]. Further, the figures for the Potency in experiment [12], in experiment [13] and in experiment [6] were 17.5 µM (active), 38.9 µM (active) and 49 µM (active), respectively.

In the case of `CN(C)c1ccc(N(C)C)cc1`, the Potency result in [2], in experiment [4], in experiment [6], in [7], in experiment [8] and in experiment [9] was “inactive” in each case. Further, the Potency entry in [15] was “inactive”. Besides, the outcome in experiment [3] and in [5] was inactive. The Potency in experiment [14] was 12.2 µM (active).

In the case of `COc1ccc(-c2ccccc2)cc1NNC(=O)OC(C)C`, the results for the Potency in experiment [1] and in [2] were 57.2 µM (active) and 51 µM (active), respectively. For the same compound, the compound was classed as inactive in experiment [3], in [5] and in [10]. Also, the Potency entry in experiment [4], in experiment [7], in experiment [8], in [9] and in experiment [14] was “inactive” in each case.

In the case of `CCCCCCCCCCOC(=O)c1ccccc1C(=O)OCCCCCCCCCC`, the Potency result in experiment [1], in experiment [4], in experiment [6], in experiment [7], in [11] and in [8] was “inactive” each time. Further, the Potency entry in experiment [9] was “inactive”. Moreover, the result in [3], in experiment [5] and in [10] was inactive.
